# LAP4-GFP MLPCN: modulators of TOR pathway LAP4-GFP in S. cerevisiae; S. cerevisiae LAP4-GFP multiplex, flow cytometry GFP, 3 h; median GFP as percent of DMSO wells; GFP response vs DMSO, % at 10 µM; 320,000 tested, 0.34% active; AID 2023;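 active = GFP response vs DMSO above a set limit, about the screen mean plus 3 SD, cut at about 150% in these data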
# MEP2 TOR yeast: modulators of TOR pathway MEP2-GFP in S. cerevisiae; GFP response vs DMSO, % at 10 µM; 330,000 tested, 0.51% active; AID 2016; S. cerevisiae MEP2-GFP strain, flow cytometry GFP, 3 h; 100% = DMSO control level;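 active = GFP response versus DMSO above a set limit, roughly screen mean plus 3 SD, cut at about 180% in these data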;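 also: median GFP fluorescence of the barcode-gated MEP2-GFP cells per well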
# RPL19A-GFP yeast: alters RPL19A-GFP fluorescence in TOR pathway yeast screen | S. cerevisiae RPL19A-GFP strain, flow cytometry, 3 h; hits give low values | percent response vs DMSO, % at 10 µM | 330,000 tested, 0.3% active | AID 2025;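 active = percent response vs DMSO below 50%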;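 also: median channel GFP fluorescence of the barcoded RPL19A-GFP strain; ratio of sample median GFP to plate DMSO average so 100% = DMSO; lower means less RPL19A-GFP as with rapamycin TOR inhibition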
# AGP1 TOR yeast: yeast TOR pathway AGP1-GFP modulation; S. cerevisiae AGP1-GFP multiplex flow cytometry, 3 h; GFP as percent of DMSO wells; GFP response vs DMSO, % at 10 µM; 320,000 tested, 0.02% active;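 active = GFP response relative to DMSO above a set limit, near screen average plus 3 SD, cut at about 150% in these data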;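 also: median GFP channel fluorescence of the gated AGP1 strain per well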
# CIT2-GFP yeast: alters CIT2-GFP fluorescence in TOR pathway yeast screen. S. cerevisiae CIT2-GFP strain, flow cytometry, 3 h; 100 means same as DMSO wells. 320,000 tested, 0.065% active. GFP response vs DMSO, % at 10 µM;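 active = GFP response relative to DMSO above a set limit, near the screen mean plus 3 SD, cut at about 150% in these data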;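 also: ratio of well median GFP fluorescence to mean of DMSO wells on the plate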
# LAP4-GFP pick2: second confirmation of modulators of TOR reporter LAP4-GFP in yeast; shares compounds with LAP4-GFP MLPCN; S. cerevisiae LAP4-GFP strain, flow cytometry GFP, 3 h; GFP response vs DMSO, % at 10 µM; 590 tested, 20% active; AID 2621;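 active = GFP signal as percent of the solvent control above about 150%, meaning raised reporter expression, limit read from the data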;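 also: ratio of well median GFP fluorescence to plate DMSO mean so 100% = DMSO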
# MEP2-GFP pick2: reconfirmed MEP2-GFP TOR pathway modulator in yeast | shares compounds with LAP4-GFP MLPCN | S. cerevisiae MEP2-GFP strain, flow cytometry GFP, 3 h | GFP response vs DMSO, % at 10 µM | 590 tested, 10% active;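 active = GFP signal above 150% of the solvent control wells, that is a rise of more than half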;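 also: median channel GFP fluorescence of all gated yeast cells per well; ratio of median GFP to plate DMSO average so 100% = DMSO level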
# RPL19A-GFP pick2: second confirmation of modulators of TOR reporter RPL19A-GFP in yeast. 590 tested, 3% active. S. cerevisiae RPL19A-GFP strain, flow cytometry GFP, 3 h; hits give low values; 100% means same as DMSO wells. GFP response vs DMSO, % at 10 µM. shares compounds with LAP4-GFP MLPCN;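 active = under 65% GFP response relative to DMSO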;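 also: median GFP channel fluorescence per well over the all cells gate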
# CIT2-GFP pick2: yeast CIT2-GFP TOR reporter modulation, second cherry pick; shares compounds with LAP4-GFP MLPCN; S. cerevisiae CIT2-GFP strain, flow cytometry GFP, 3 h; DMSO control wells read 100%; GFP response vs DMSO, % at 10 µM; 590 tested, 8% active;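 active = GFP response vs DMSO above about 150%, limit read from the data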;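 also: median green fluorescence per well over all gated yeast cells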
# AGP1-GFP pick2: reconfirmed modulator of AGP1-GFP TOR reporter in yeast. percent response vs DMSO, % at 10 µM. 590 tested, under 10 active. S. cerevisiae AGP1-GFP strain, flow cytometry GFP, 3 h. shares compounds with LAP4-GFP MLPCN;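 active = over 150 percent of DMSO response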;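 also: median GFP channel fluorescence over all cells without mother daughter split; sample median GFP divided by mean DMSO control so 100% equals DMSO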
# s288c autofluor: counter-screen for compound autofluorescence in yeast s288c cells. 610 tested, under 10 active. fluorescence change (kMESF span) at 33 µM. S. cerevisiae s288c, 520 nm autofluorescence, flow cytometry, 3 h; hits give high values; zero means same as solvent-only cells. shares compounds with LAP4-GFP MLPCN;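 active = fluorescence span over the dose series, or activity score, above about 33, limit read from the data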
# * marks the source's active call; other numbers are inactive results; ? = inconclusive; / = not tested or not shown; [ ] = remark or other dose. This is a sample that favours compounds with a hit; in the whole collection about 0.93% have one here.
SMILES,LAP4-GFP MLPCN,MEP2 TOR yeast,RPL19A-GFP yeast,AGP1 TOR yeast,CIT2-GFP yeast,s288c autofluor,others
Cc1ccc(-c2nc(N)c3c(-c4ccc(C)cc4)nn(C(C)(C)C)c3n2)cc1,98,100,101,96,95,0.1,LAP4-GFP pick2=112;MEP2-GFP pick2=121;RPL19A-GFP pick2=106;CIT2-GFP pick2=132;AGP1-GFP pick2=99
Cc1ccc(/C=C/C(=O)c2ccc([N+](=O)[O-])o2)cc1,176*,97,99,88,87,1.9,
O=C1CCCN2N=C(SCC(=O)N3CCCCC3)SC2=N1,92,143,58,61,97,/,LAP4-GFP pick2=99;MEP2-GFP pick2=102;RPL19A-GFP pick2=100;CIT2-GFP pick2=97;AGP1-GFP pick2=101
COc1ccc(S(=O)(=O)N2CCc3ccccc32)cc1C(=O)NC1(C)CCS(=O)(=O)C1 (stereo not given),158*,172,117,125,165*,/,LAP4-GFP pick2=97;MEP2-GFP pick2=94;RPL19A-GFP pick2=100;CIT2-GFP pick2=104;AGP1-GFP pick2=97
O=C1Nc2ccccc2/C1=C/C(=O)c1cccs1,129,162,54,?,?,/,
NS(=O)(=O)c1ccc(CNC(=O)Cc2c(F)cccc2Cl)cc1,93,98,95,95,99,/,
CCOc1ccc(N(C(C)C(=O)N2CCCCCC2)S(C)(=O)=O)cc1 (stereo not given),92,102,104,102,103,/,
COc1ccc(C(=O)N2CCN(C)C(=O)[C@@H]2C)cc1OC1CCN(C(C)C)CC1,100,98,99,103,98,/,
CC(C)CCN1C(=O)c2ccc(C(=O)NCc3ccccn3)cc2C1=O,164*,173,71,114,127,/,LAP4-GFP pick2=111;MEP2-GFP pick2=128;RPL19A-GFP pick2=100;CIT2-GFP pick2=115;AGP1-GFP pick2=103
FC(F)(F)c1ccccc1-n1ccnc1,108,99,89,75,72,/,
Cc1cc(NC(=O)CSc2nnc(Nc3ccccc3C)s2)no1,153*,82,91,104,87,/,LAP4-GFP pick2=103;MEP2-GFP pick2=105;RPL19A-GFP pick2=98;CIT2-GFP pick2=107;AGP1-GFP pick2=100
O=C(OCc1ccccc1)/C(=C(\O)c1ccccc1Br)c1ccc(-c2ccccc2)cn1,114,99,101,88,84,/,
COc1cccc(/C=N/NC(=O)c2ccncc2)c1OC(=O)c1ccc(Br)cc1,78,122,17*[may fluoresce violet],?,?,/,
O=C(/C=C/c1cccc([N+](=O)[O-])c1)c1ccc([N+](=O)[O-])o1,243*,83,71,68,75,1.4,LAP4-GFP pick2=182*;MEP2-GFP pick2=138;RPL19A-GFP pick2=94;CIT2-GFP pick2=126;AGP1-GFP pick2=87
O=C(C1CC1)N1CCc2cc(Br)cc(S(=O)(=O)NCCN3CCOCC3)c21,99,105,97,97,94,/,
COc1ccc(Br)cc1/C=N/NC(=O)Cn1nnnc1N,336*,122,85,46,84,/,
Cc1ccc(/C=C2\C(=O)ON=C2c2ccccc2)o1,105,102,96,71,60,/,
O=C(c1ccc(Cl)cc1)N1CCC(O)(CSc2ccccc2)CC1,93,160,63,26,101,/,LAP4-GFP pick2=105;MEP2-GFP pick2=107;RPL19A-GFP pick2=99;CIT2-GFP pick2=103;AGP1-GFP pick2=96
CC(=O)c1c(C)[nH]c(C(=O)COC(=O)c2ccc(C)s2)c1C,153*,131,118,124,120,/,LAP4-GFP pick2=99;MEP2-GFP pick2=105;RPL19A-GFP pick2=101;CIT2-GFP pick2=98;AGP1-GFP pick2=100
COc1ccc(C2CC(=O)N(C)c3ccccc3S2)cc1 (stereo not given),93,103,106,99,108,/,
Cc1ccc(C(=O)O)cc1N1C(=O)c2cccc3c([N+](=O)[O-])ccc(c23)C1=O,108,157,109,92,141,/,
